Data taken from PubChem BioAssay.
Calls of active or inactive are those of the source.

How the values were obtained:
[1] = system: Human papillomavirus type 1a protein E7 (residues 44-93); test: HPV1a E7 fragment binders on microarrays, primary screen, biochemical, small-molecule microarray, residues 44-93, 635 nm fluorescence (AID 1108); settings: small-molecule microarray binding, fluorescence 635 nm; higher = more signal;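 also: E7 fragment applied at 1 µg/mL in TBST for 1 h at 4 C; score combines spot fluorescence with its signal to noise ratio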
[2] = modulators of HCV replicon luciferase signal, primary screen, HCV replication inhibitor project, Huh7 cells, luciferase reporter (AID 1109); settings: 48 h, higher = more signal;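 also: huh7 hepatoma cells harbouring a luciferase neomycin HCV replicon reporter; luciferase luminescence as measure of HCV replicon replication; test concentration not given here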
[3] = molecular target: Left-right determination factor 2 (Homo sapiens) (UniProt O00292); test: LEFTY2 binders on small-molecule microarrays, primary screen, biochemical, small-molecule microarray, 635 nm fluorescence scan (AID 1110); settings: LEFTY2 binding, higher = more signal
Chain of Left-right determination factor 2 (Homo sapiens) (O00292 whole entry, looked up): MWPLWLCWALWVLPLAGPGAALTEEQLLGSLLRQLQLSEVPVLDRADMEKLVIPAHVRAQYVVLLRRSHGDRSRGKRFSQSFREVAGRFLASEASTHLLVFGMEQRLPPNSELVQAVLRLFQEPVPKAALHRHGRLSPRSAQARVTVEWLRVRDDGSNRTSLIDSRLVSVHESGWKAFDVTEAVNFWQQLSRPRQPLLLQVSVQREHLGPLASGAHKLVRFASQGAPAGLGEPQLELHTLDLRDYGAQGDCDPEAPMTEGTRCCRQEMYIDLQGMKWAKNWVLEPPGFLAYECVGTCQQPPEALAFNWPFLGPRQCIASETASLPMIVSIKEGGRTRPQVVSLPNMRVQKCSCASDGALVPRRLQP

[4] = molecular target: Calmodulin-1 (Homo sapiens) (UniProt P0DP23); test: CALM1 binders on microarrays, EGTA buffer, profiling panel, biochemical, small-molecule microarray, Cy5-labelled CALM1 (AID 1111); settings: Cy5-CALM1 binding fluorescence, higher = more signal;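 also: labelled calmodulin applied in Tris saline Tween buffer holding calcium plus EGTA and DTT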
[5] = molecular target: Calmodulin-1 (Homo sapiens) (UniProt P0DP23); test: calcium-bound CALM1 binders on microarrays, profiling panel, artefact control for SMM control-protein annotation, biochemical, small-molecule microarray, Cy5-labelled CALM1, plus calcium (AID 1112); settings: Cy5-CALM1 binding fluorescence, higher = more signal;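 also: score merges spot fluorescence with signal to noise from triplicate slides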
[6] = small-molecule microarray binders of probe aWnt5a, primary screen, biochemical, biotinylated probe, 635/667 nm fluorescence (AID 1113); settings: higher = more signal;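 also: score merges 667 nm fluorescence intensity with signal-to-noise per printed feature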
[7] = small-molecule microarray binders of probe aShh, primary screen, biochemical, biotinylated probe, 635/667 nm fluorescence (AID 1114); settings: higher = more signal;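 also: probe is biotin-labelled aShh protein from a stem cell growth factor screen; measures binding of labelled protein to compounds printed on the slide; score merges feature fluorescence at 667 nm with signal-to-noise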
[8] = small-molecule microarray binders of probe aNog, primary screen, biochemical, biotinylated probe, 635/667 nm fluorescence (AID 1115); settings: higher = more signal;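 also: probe is biotinylated aNog protein used at 0.15 µg/mL for 1 h at 4 C; z-score combines 667 nm fluorescence of each spot with its signal to noise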
[9] = molecular target: Torsin-1A-interacting protein 1 (Homo sapiens) (UniProt Q5JTV8); test: LAP1 binders from COS7 cell lysate, primary screen, small-molecule microarray, 635/667 nm fluorescence (AID 1116); settings: COS7-hLAP1 lysate binding, 635 nm fluorescence, higher = more signal
Chain of Torsin-1A-interacting protein 1 (Homo sapiens) (Q5JTV8 whole entry, looked up): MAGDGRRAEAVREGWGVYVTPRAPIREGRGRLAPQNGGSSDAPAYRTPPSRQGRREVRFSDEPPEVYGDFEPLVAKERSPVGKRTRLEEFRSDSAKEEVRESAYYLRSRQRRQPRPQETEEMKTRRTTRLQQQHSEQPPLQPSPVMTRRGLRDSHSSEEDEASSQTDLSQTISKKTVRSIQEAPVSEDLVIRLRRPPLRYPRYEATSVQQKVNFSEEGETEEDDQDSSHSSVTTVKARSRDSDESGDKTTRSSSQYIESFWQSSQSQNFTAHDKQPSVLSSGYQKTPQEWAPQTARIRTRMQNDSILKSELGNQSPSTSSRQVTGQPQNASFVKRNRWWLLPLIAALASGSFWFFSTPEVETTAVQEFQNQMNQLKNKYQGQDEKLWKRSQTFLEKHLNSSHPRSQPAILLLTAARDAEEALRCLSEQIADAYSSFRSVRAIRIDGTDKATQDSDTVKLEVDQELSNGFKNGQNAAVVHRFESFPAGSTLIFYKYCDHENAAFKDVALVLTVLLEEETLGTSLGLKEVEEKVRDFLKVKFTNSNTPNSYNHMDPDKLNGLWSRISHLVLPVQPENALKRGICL

[10] = molecular target: Alpha-bungarotoxin (Bungarus multicinctus) (UniProt P60615); test: alpha-bungarotoxin binders on microarray, profiling panel, artefact control for SMM control protein annotation, biochemical, small-molecule microarray, Alexa647 label, 635/667 nm fluorescence (AID 1117); settings: alpha-BTX-A647 binding fluorescence, higher = more signal
Chain of Alpha-bungarotoxin (Bungarus multicinctus) (P60615 whole entry, looked up): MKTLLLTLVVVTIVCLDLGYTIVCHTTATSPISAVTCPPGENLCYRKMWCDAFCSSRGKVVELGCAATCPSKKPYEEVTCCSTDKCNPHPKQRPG

[11] = molecular target: Albumin (Bos taurus) (UniProt P02769); test: bovine serum albumin binders on microarray, profiling panel, artefact control for SMM control protein annotation, biochemical, small-molecule microarray, Alexa647 label, 635/667 nm fluorescence (AID 1118); settings: BSA-A647 binding, fluorescence 635 nm, higher = more signal;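 also: score merges 667 nm emission intensity and signal-to-noise per printed compound spot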
Chain of Albumin (Bos taurus) (P02769 whole entry, looked up): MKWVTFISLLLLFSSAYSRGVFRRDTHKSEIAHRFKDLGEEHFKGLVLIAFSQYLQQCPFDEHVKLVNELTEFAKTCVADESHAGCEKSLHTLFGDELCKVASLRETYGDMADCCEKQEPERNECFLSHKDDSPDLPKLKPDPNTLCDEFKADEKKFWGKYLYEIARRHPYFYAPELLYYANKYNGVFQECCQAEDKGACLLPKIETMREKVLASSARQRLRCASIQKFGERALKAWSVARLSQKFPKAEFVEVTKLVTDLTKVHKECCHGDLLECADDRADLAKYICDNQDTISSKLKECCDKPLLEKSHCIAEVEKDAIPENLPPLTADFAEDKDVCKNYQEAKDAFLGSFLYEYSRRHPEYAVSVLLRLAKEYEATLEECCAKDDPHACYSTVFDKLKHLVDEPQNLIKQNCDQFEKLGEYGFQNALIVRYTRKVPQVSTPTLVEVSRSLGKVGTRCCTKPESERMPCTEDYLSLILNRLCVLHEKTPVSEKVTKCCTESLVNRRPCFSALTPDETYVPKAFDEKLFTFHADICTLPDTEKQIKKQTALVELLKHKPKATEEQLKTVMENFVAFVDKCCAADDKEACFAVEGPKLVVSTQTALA

[12] = small-molecule microarray binders of probe aXIP, primary screen, biochemical, NeuroSMM set, 635/667 nm fluorescence (AID 1119); settings: higher = more signal, called active from +8 up or from −8 down;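 also: probe is the protein aXip251-270 applied at 1 µg/mL to compound-printed slides; binding of probe to printed compounds measured as 667 nm fluorescence plus signal to noise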
[13] = small-molecule binders of probe aNOTCH3, primary screen, biochemical, small-molecule microarray, 635/667 nm fluorescence (AID 1120); settings: higher = more signal;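 also: probe is a biotin-tagged antibody raised against NOTCH3 rather than NOTCH3 protein; score merges spot fluorescence near 667 nm with spot signal to noise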
[14] = small-molecule binders of probe aNOTCH2, primary screen, biochemical, small-molecule microarray, 635/667 nm fluorescence (AID 1121); settings: higher = more signal;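 also: score merges feature fluorescence read at 667 nm with its signal to noise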
[15] = molecular target: Carbonic anhydrase 2 (Homo sapiens) (UniProt P00918); test: CAII small-molecule binders, profiling panel, biochemical, small-molecule microarray, Alexa647-labelled CAII (AID 1122); settings: CAII-A647 binding fluorescence, higher = more signal
[16] = COS7 lysate on small-molecule microarray, probe aHis, 635 nm (AID 1123); settings: COS7 cell lysate, fluorescence, higher = more signal;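 also: z-score combines 667nm fluorescence intensity with signal-to-noise per printed compound spot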
[17] = compound binding in COS7 lysate, probe aLAP1, primary screen, cell lysate, small-molecule microarray (AID 1124); settings: probe aLAP1, fluorescence, higher = more signal;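 also: lysate comes from COS7 cells expressing LAP1 and is applied at 0.3 µg/mL; score merges spot fluorescence near 667 nm with signal-to-noise over triplicate slides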
[18] = system: Sam68 (KHDRBS1); test: Sam68 small-molecule binders, primary screen, biochemical, small-molecule microarray, 635 nm fluorescence (AID 1125); settings: small-molecule microarray binding, higher = more signal;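 also: score merges 667 nm channel intensity with signal to noise over triplicate slides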
[19] = system: Chordin-like protein 2 (CHRDL2); test: CHRDL2 small-molecule binders, primary screen, biochemical, small-molecule microarray, 635 nm fluorescence (AID 1126); settings: small-molecule microarray binding, fluorescence 635 nm; higher = more signal;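 also: printed compound slides probed with Chrdl2 protein at 4 µg/mL for 1 h at 4 C; score merges 667 nm emission intensity with signal to noise over three replicate slides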
[20] = molecular target: Concanavalin-A (Canavalia ensiformis) (UniProt P02866); test: ConA small-molecule binders, primary screen, artefact control for SMM control protein annotation, biochemical, small-molecule microarray, Alexa647 label, 635 nm (AID 1127); settings: ConA-A647 binding fluorescence, higher = more signal;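 also: z combines 667 nm emission intensity with signal-to-noise across three replicate slides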
Chain of Concanavalin-A (Canavalia ensiformis) (P02866 whole entry, looked up): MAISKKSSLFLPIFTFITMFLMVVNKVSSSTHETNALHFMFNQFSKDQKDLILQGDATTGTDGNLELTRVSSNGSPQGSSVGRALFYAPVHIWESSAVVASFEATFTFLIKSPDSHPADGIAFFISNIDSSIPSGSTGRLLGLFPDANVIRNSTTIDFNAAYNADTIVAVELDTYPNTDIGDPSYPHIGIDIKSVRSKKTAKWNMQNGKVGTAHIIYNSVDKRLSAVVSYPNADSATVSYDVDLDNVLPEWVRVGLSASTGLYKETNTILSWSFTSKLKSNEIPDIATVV

| SMILES | composite z-score [1] | z-score [2] | composite z-score [3] | composite z-score [4] | composite z-score [5] | composite z-score [6] | composite z-score [7] | composite z-score [8] | composite z-score [9] | composite z-score [10] | composite z-score [11] | composite Z-score [12] | composite z-score [13] | composite z-score [14] | composite z-score [15] | composite z-score [16] | composite z-score [17] | composite z-score [18] | composite z-score [19] | composite z-score [20] |
| --- | --- | --- | --- | --- | --- | --- | --- | --- | --- | --- | --- | --- | --- | --- | --- | --- | --- | --- | --- | --- |
| Cc1ccc(S(=O)(=O)c2cc3oc2CC[C@@H](CO)NC(=O)N(C)Cc2cn(nn2)C[C@H](Cc2ccccc2)NC3=O)cc1 | -0.398 | -0.376 | -0.587 | 0.212 | 0.175 | -0.1 | 0.483 | 0.402 | 0.781 | 0.513 | 0.811 | 0.222 (inactive) | -0.0006 | -0.145 | 0.581 | 0.682 | 0.192 | 0.476 | -0.479 | 0.894 |
| COC(=O)[C@@]1(Cc2ccccc2CN=[N+]=[N-])N=C(c2ccc(OCCCO)cc2)O[C@H]1c1ccccc1N=[N+]=[N-] | 1.02 | -1.53 | -0.453 | 0.173 | -0.17 | -0.129 | -0.203 | 2.32 | 0.0753 | 0.45 | -0.0759 | -0.22 (inactive) | -0.0164 | 0.215 | 0.569 | 1.33 | -0.507 | 0.454 | -0.388 | 0.544 |
| COc1ccc([Si](C)(C)[C@H]2[C@H](CC(=O)N3Cc4ccccc4C[C@H]3CO)O[C@@]3(C(=O)N(Cc4cccc(N5CCOC5=O)c4)c4ccccc43)[C@@H]2C)cc1 | 0.294 | -3.42 | 0.91 | -0.792 | -1.13 | -0.0731 | -0.17 | 0.232 | 0.473 | 0.894 | -0.89 | 0.55 (inactive) | -0.0077 | -0.104 | 0.574 | 0.784 | 0.0161 | 0.847 | 1.45 | 0.791 |
| COC(=O)[C@H]1[C@@H]2COc3ccccc3[C@H]2N[C@H]1C(=O)OC | -0.339 | -0.591 | 0.362 | 0.623 | -0.266 | -0.0161 | -0.0626 | -0.223 | 0.0767 | 0.854 | 0.235 | 0.0807 (inactive) | -0.0351 | -0.135 | 0.414 | 0.476 | 0.315 | 0.429 | 0.122 | 0.548 |
| CCOC(=O)[C@H]1C/C=C/C[C@H](C(=O)OCC)C(=O)O[C@H]2[C@@H](OC)O[C@H](CO)[C@@H](OC(=O)Nc3ccc(Br)cc3)[C@@H]2OC1=O | 0.205 | -3.56 | 0.561 | 1.64 | 0.155 | -0.0704 | 0.0515 | 1.5 | 0.396 | 0.465 | 0.827 | 0.285 (inactive) | -0.122 | -0.0863 | 0.516 | 2.22 | 0.704 | 1.3 | -0.12 | 1.09 |
